# About 410 targets per protein were measured; listed, in parts, are those with the strongest signals and a random draw of the rest.
# B1: CBM32-1 (Clostridium perfringens) (protein)
# chain: MGSSHHHHHHSSGLVPRGSHMASGVEITEGVTVTAKGNTEGNTADLAIDGDLSTYWESSNDYKWIEVDLGGIYELSKIEIFNKDEAVYKYNIYASEDGENFNKIAYKNNDNVSDSNGNVHTIDNVRAGKIRIDVVQNSNSDRVNIAEINVFG
# What was measured:
# Experiment in all cases: glycan array binding signal (z-score within array); higher = stronger binding
# Conditions in all cases: glycan notation: IUPAC condensed, linker removed
# [1] = target: Fuc(a1-2)Gal(b1-3)GalNAc(b1-3)Gal(a1-4)Gal(b1-4)Glc
# Method in brief: (§1)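 From the Consortium for Functional Glycomics database, 3228 arrays were curated, keeping only those whose protein sequence was available. Binding is given as a within-array Z-score averaged across arrays sharing a protein sequence and across linkers. Negative Z-scores can be read as non-binding.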
# [2] = target: Fuc(a1-2)[GalNAc(a1-4)]Gal(b1-4)GlcNAc
# Method in brief: as §1
# [3] = target: Fuc(a1-3)[Gal(b1-4)]GlcNAc(b1-4)Gal(b1-4)[Fuc(a1-3)]GlcNAc
# Method in brief: as §1
# [4] = target: Fuc(a1-3)[Gal3S(b1-4)]GlcNAc
# Method in brief: as §1
# Gal(b1-3)GlcNAc = target: Gal(b1-3)GlcNAc
# Method in brief: as §1
# [5] = target: Gal(b1-4)GlcNAc(b1-3)Gal(b1-4)GlcNAc(b1-3)Gal(b1-4)GlcNAc
# Method in brief: as §1
# Gal3S(b1-4)Glc6S = target: Gal3S(b1-4)Glc6S
# Method in brief: as §1
# Gal3S6S(b1-4)GlcNAc6S = target: Gal3S6S(b1-4)GlcNAc6S
# Method in brief: as §1
# Gal6S(b1-4)Glc = target: Gal6S(b1-4)Glc
# Method in brief: as §1
# Gal6S(b1-4)Glc6S = target: Gal6S(b1-4)Glc6S
# Method in brief: as §1
# GalNAc(a1-3)GalNAc = target: GalNAc(a1-3)GalNAc
# Method in brief: as §1
# Glc(a1-6)Glc(a1-6)Glc = target: Glc(a1-6)Glc(a1-6)Glc
# Method in brief: as §1
# [6] = target: GlcNAc(b1-4)GlcNAc(b1-4)GlcNAc(b1-4)GlcNAc(b1-4)GlcNAc
# Method in brief: as §1
# Kdn(a2-3)Gal(b1-4)GlcNAc = target: Kdn(a2-3)Gal(b1-4)GlcNAc
# Method in brief: as §1
# [7] = target: Neu5Ac(a2-3)Gal(b1-4)GlcNAc(b1-2)Man(a1-3)[GlcNAc(b1-2)Man(b1-4)GlcNAc(b1-2)Man(a1-6)]Man(b1-4)GlcNAc(b1-4)GlcNAc
# Method in brief: as §1
# [8] = target: Neu5Ac(a2-6)Gal(b1-4)GlcNAc(b1-3)Gal(b1-4)[Fuc(a1-3)]GlcNAc(b1-3)Gal(b1-4)[Fuc(a1-3)]GlcNAc
# Method in brief: as §1
# [9] = target: Neu5Ac(a2-8)Neu5Ac(a2-3)[GalNAc(b1-4)]Gal(b1-4)Glc
# Method in brief: as §1
binder,measurement,setting,value
B1,glycan array binding signal (z-score),[1],-0.205
same,glycan array binding signal (z-score),[2],0.059
same,glycan array binding signal (z-score),[3],0.331
same,glycan array binding signal (z-score),[4],-0.283
same,glycan array binding signal (z-score),Gal(b1-3)GlcNAc,-0.333
same,glycan array binding signal (z-score),[5],0.889
same,glycan array binding signal (z-score),Gal3S(b1-4)Glc6S,3.21
same,glycan array binding signal (z-score),Gal3S6S(b1-4)GlcNAc6S,5.08
same,glycan array binding signal (z-score),Gal6S(b1-4)Glc,0.513
same,glycan array binding signal (z-score),Gal6S(b1-4)Glc6S,4.39
same,glycan array binding signal (z-score),GalNAc(a1-3)GalNAc,-0.173
same,glycan array binding signal (z-score),Glc(a1-6)Glc(a1-6)Glc,-0.279
same,glycan array binding signal (z-score),[6],5.14
same,glycan array binding signal (z-score),Kdn(a2-3)Gal(b1-4)GlcNAc,-0.439
same,glycan array binding signal (z-score),[7],3.77
same,glycan array binding signal (z-score),[8],0.193
same,glycan array binding signal (z-score),[9],-0.358
